The text below walks through data of paper PMC10954555.

Assay [1] has as its target Large ribosomal subunit protein uL1 (UniProt P62906). The assay can be described thus: cross-linking mass spectrometry; other.
In assay [2] the target is 60S ribosome subunit biogenesis protein NIP7 homolog (UniProt Q9Y221). As to the kind of experiment: cross-link between two proteins; cross-linking mass spectrometry; other.
Assay [3] addresses Heat shock cognate 71 kDa protein (UniProt P11142). The assay can be described thus: other; cross-linking mass spectrometry; other.
Assay [4] has as its target Stress-70 protein, mitochondrial (UniProt P38646). The assay can be described thus: cross-link between two proteins; cross-linking mass spectrometry; other.
In assay [5] the target is THO complex subunit 2 (UniProt Q8NI27). The assay can be described thus: other; cross-linking mass spectrometry; other.
Assay [6] concerns the target THO complex subunit 1 (UniProt Q96FV9). As to the kind of experiment: cross-link between two proteins; cross-linking mass spectrometry; other.
Assay [7] concerns the target Transcription initiation factor TFIID subunit 5 (UniProt Q15542). The assay can be described thus: other; cross-linking mass spectrometry; other.
Assay [8] addresses Transcription initiation factor TFIID subunit 9 (UniProt Q16594). The assay can be described thus: other; cross-linking mass spectrometry; other.
In assay [9] the target is Transcription initiation factor TFIID subunit 9B (UniProt Q9HBM6). The assay can be described thus: other; cross-linking mass spectrometry; other.
Assay [10] has as its target Transcription initiation factor TFIID subunit 12 (UniProt Q16514). As to the kind of experiment: cross-link between two proteins; cross-linking mass spectrometry; other.
For assay [11], the target named is ELAV-like protein 1 (UniProt Q15717). The assay can be described thus: other; affinity purification or IP with mass spectrometry; other.
Assay [12] addresses Heterogeneous nuclear ribonucleoprotein L (UniProt P14866). The assay can be described thus: cross-link between two proteins; affinity purification or IP with mass spectrometry; cross-linking mass spectrometry; other.
For assay [13], the target named is DNA topoisomerase 3-alpha (UniProt Q13472). As to the kind of experiment: cross-link between two proteins; cross-linking mass spectrometry; other.
The target in assay [14] is RecQ-mediated genome instability protein 1 (UniProt Q9H9A7). The assay is described as above.
Assay [15] deals with Heterogeneous nuclear ribonucleoprotein A0 (UniProt Q13151). Described as above.
Assay [16] deals with Paired amphipathic helix protein Sin3a (UniProt Q96ST3). Described as above.
For assay [17], the target named is Pinin (UniProt Q9H307). The assay is described as above.
For assay [18], the target named is Polyhomeotic-like protein 2 (UniProt Q8IXK0). The description is as above.
The target of assay [19] is Pre-mRNA-processing factor 19 (UniProt Q9UMS4). The assay is described as above.
For assay [20], the target named is SAGA-associated factor 29 (UniProt Q96ES7). The assay is described as above.
For assay [21], the target named is Sin3 histone deacetylase corepressor complex component SDS3 (UniProt Q9H7L9). Described as above.

Heterogeneous nuclear ribonucleoprotein A0, sequence (Q13151 whole entry): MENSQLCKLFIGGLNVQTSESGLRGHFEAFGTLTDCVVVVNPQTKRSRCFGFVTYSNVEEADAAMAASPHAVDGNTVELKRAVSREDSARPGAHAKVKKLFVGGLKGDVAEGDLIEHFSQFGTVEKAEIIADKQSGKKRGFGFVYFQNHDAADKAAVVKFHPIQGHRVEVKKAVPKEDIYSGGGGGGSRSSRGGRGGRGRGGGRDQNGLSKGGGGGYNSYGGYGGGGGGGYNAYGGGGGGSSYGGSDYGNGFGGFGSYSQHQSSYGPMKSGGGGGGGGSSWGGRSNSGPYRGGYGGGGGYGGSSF
Endoplasmic reticulum chaperone BiP, P11021, sequence (P11021 whole entry): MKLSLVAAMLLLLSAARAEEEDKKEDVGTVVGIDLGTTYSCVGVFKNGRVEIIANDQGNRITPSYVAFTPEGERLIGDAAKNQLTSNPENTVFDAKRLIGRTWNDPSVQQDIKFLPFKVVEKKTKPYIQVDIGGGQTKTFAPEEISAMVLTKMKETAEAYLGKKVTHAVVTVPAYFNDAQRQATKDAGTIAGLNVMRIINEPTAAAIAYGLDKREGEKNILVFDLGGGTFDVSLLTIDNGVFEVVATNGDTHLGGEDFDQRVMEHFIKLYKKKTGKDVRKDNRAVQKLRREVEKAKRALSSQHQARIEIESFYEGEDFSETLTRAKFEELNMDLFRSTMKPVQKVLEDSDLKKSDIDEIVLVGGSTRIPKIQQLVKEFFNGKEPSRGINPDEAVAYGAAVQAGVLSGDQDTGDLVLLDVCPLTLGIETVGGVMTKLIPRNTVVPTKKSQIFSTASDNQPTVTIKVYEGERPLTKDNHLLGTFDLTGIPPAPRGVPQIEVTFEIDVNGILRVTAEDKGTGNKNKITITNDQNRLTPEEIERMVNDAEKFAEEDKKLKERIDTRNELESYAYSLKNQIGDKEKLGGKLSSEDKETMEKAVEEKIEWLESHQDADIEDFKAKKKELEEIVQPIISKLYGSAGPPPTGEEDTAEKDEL
RecQ-mediated genome instability protein 1, sequence (Q9H9A7 whole entry): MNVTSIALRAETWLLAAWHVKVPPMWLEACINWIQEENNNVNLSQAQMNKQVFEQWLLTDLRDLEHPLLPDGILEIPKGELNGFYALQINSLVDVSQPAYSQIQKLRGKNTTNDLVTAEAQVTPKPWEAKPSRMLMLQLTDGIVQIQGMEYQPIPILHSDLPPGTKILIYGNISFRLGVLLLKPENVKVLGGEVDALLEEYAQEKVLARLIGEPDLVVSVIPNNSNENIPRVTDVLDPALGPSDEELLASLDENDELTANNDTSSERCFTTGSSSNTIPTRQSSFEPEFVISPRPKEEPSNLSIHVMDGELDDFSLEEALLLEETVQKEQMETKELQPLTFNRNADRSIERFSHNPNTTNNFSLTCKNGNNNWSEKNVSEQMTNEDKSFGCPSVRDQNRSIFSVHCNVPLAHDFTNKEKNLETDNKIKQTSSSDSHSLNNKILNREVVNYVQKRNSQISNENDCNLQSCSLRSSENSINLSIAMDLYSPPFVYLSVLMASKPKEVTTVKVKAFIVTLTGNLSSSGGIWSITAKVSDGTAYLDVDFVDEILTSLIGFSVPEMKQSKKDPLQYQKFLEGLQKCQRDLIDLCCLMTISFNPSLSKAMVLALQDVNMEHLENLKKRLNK
Pinin, sequence (Q9H307 whole entry): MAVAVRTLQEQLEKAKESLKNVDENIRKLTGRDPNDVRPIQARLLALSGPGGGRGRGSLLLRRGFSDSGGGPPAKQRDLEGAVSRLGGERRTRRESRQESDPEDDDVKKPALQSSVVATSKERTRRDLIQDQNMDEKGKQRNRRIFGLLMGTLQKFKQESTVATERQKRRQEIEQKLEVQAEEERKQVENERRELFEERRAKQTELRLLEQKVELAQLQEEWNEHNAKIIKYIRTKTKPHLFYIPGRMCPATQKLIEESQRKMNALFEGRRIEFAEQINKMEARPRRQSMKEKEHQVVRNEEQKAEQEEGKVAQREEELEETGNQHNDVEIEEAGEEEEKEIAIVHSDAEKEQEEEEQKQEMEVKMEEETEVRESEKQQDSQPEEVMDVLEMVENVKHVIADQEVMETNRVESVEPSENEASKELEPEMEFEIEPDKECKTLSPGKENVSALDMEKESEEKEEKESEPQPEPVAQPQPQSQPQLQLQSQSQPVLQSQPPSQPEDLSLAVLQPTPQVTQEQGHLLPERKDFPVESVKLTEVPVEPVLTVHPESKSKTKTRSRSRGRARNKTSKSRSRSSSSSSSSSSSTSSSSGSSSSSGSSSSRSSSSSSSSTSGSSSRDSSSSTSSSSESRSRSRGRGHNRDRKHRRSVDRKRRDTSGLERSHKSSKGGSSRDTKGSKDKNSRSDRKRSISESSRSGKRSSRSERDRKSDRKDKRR
Transcription initiation factor TFIID subunit 12, sequence (Q16514 whole entry): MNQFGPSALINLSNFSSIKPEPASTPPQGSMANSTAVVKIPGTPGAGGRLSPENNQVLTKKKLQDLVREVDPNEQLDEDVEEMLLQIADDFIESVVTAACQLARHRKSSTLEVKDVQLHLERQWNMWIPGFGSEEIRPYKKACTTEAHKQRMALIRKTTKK
Heterogeneous nuclear ribonucleoprotein L, sequence (P14866 whole entry): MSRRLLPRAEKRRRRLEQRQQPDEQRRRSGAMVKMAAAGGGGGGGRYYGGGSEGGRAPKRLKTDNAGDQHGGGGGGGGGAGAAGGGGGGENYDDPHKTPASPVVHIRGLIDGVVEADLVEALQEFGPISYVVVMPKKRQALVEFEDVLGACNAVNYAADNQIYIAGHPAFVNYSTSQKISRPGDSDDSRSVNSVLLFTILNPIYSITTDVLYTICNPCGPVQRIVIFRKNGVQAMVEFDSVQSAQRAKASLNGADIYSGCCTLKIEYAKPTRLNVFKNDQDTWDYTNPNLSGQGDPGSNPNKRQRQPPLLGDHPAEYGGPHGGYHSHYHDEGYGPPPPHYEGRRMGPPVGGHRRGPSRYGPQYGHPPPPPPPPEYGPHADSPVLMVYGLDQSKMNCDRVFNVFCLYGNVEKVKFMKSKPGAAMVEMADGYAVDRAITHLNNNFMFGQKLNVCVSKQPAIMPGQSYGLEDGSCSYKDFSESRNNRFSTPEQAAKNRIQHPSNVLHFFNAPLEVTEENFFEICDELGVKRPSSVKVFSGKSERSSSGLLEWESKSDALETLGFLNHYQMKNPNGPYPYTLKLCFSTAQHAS
Transcription initiation factor TFIID subunit 9B, sequence (Q9HBM6 whole entry): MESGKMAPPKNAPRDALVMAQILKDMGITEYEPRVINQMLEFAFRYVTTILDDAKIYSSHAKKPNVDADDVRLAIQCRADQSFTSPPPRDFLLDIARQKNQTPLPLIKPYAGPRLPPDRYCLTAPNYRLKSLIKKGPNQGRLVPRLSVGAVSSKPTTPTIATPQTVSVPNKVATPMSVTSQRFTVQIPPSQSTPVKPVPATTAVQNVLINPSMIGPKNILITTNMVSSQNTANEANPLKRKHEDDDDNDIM
ELAV-like protein 1, sequence (Q15717 whole entry): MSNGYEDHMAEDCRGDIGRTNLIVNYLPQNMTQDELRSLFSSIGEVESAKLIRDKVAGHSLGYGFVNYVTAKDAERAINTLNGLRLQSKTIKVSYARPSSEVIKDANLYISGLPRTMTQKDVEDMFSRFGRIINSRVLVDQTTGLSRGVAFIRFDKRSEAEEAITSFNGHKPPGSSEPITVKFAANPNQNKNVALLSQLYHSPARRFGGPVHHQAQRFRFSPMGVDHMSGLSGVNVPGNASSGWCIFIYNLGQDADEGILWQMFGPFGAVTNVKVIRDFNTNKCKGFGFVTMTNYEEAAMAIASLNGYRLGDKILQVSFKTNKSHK
Heat shock cognate 71 kDa protein, sequence (P11142 whole entry): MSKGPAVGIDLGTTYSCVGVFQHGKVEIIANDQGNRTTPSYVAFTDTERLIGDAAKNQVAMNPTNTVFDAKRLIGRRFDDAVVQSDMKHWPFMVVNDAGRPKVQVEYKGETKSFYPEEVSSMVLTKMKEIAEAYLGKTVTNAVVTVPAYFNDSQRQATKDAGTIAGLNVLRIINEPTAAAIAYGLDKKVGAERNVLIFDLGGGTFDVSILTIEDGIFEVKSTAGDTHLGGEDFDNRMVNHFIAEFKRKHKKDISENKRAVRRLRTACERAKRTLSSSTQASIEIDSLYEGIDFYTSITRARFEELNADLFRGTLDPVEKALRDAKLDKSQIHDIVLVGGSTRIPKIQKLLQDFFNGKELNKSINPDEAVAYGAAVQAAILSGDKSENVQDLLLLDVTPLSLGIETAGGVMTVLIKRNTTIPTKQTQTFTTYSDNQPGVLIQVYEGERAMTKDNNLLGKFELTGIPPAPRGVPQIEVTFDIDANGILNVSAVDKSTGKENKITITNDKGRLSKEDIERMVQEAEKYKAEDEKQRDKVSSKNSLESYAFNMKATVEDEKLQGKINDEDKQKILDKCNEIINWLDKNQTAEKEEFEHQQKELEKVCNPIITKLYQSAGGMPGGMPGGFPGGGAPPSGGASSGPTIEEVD
Stress-70 protein, mitochondrial, sequence (P38646 whole entry): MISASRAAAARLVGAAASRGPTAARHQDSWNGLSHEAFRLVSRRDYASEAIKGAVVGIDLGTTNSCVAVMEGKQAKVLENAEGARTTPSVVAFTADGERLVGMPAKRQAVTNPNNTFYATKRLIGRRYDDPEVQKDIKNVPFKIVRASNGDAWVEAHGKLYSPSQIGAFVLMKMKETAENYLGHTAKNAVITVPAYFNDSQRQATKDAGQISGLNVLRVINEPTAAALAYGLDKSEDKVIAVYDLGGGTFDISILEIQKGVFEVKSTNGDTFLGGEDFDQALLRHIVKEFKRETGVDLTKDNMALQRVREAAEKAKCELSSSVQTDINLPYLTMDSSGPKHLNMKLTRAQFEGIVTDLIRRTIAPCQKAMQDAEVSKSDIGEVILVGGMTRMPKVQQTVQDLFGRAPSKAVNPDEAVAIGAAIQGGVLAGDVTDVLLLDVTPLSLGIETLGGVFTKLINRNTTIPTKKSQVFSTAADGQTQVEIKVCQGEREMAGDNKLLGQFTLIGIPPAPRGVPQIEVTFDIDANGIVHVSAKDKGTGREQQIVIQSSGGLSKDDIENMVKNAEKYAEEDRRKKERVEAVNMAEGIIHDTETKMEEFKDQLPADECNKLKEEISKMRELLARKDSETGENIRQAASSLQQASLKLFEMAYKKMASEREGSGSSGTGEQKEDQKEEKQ

Turning to “28S rRNA (cytosine(4447)-C(5))-methyltransferase, P46087”, the “listed as a hit” value in assay [1] and in assay [2] was “yes” each time. With “Endoplasmic reticulum chaperone BiP, P11021”, the “listed as a hit” value in assay [3] and in assay [4] was “yes” in each case. On to THO complex subunit 7, Q6I9Y2, for which the “listed as a hit” value in assay [5] and in [6] was “yes” each time.

As to “Transcription initiation factor TFIID subunit 4, O00268”, the “listed as a hit” value in assay [7], in [8], in assay [9] and in assay [10] was “yes” each time. With “Heterogeneous nuclear ribonucleoproteins C1/C2, P07910”, the “listed as a hit” value in [11] and in assay [12] was “yes” throughout. As for RecQ-like DNA helicase BLM, P54132, the “listed as a hit” value in assay [13] and in [14] was “yes” throughout. “Heterogeneous nuclear ribonucleoproteins A2/B1, P22626”: the “listed as a hit” value in assay [15] was “yes”. On to “Heterogeneous nuclear ribonucleoprotein A1, P09651”, for which the “listed as a hit” value in assay [15] is reported as “yes”. For “Histone deacetylase complex subunit SAP30, O75446”, the “listed as a hit” value in assay [16] is recorded as “yes”.

Regarding “RNA-binding protein with serine-rich domain 1, Q15287”, in assay [17], the “listed as a hit” value was “yes”. In the case of “E3 ubiquitin-protein ligase RING1, Q06587”, in [18], the “listed as a hit” value was “yes”. Turning to Pre-mRNA-splicing factor SPF27, O75934, the “listed as a hit” value in assay [19] is “yes”. Regarding DNA topoisomerase 3-alpha, Q13472, the “listed as a hit” value in assay [14] is on record as “yes”.

Take Transcriptional adapter 3, O75528: the “listed as a hit” value in [20] is reported as “yes”. With “Breast cancer metastasis-suppressor 1-like protein, Q5PSV4”, the “listed as a hit” value in assay [21] is given as “yes”.
